# Measurements as given in PubChem BioAssay (Tox21).
# Results filed as inconclusive are left out. Values without a mark were called inactive. Activity calls are given as the source filed them. Calls follow the shape of the dose curve; as a rule, active = well fitted cell-killing curve with a large enough effect in the repeat runs; inconclusive = weak or mixed curves, or effect the other way; inactive = flat fitted curve, though single readings scatter.
# Assay: qHTS RealTime-Glo MT Cell Viability Assay in HEK293 cells - 24 hour (AID 1224886); also: nearly all actives have a fitted effect of over 50% in size; as to activity change, negative = cytotoxicity: top concentration of the series differs between compounds
# Conditions: RealTime-Glo luminescence; series mostly up to 76.8 µM; activity change, negative = cytotoxicity: at the top concentration
# Method in brief: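 Reads taken at 0, 8, 16, 24, 32 and 40 h from the same wells. HEK293 cells (600/well) carried RealTime-Glo reagents from seeding, with compound added after a 5 h settle at 37 C.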
# % is scaled to controls: 0 for no effect and ±100 for the full control effect; potency is read from the fitted curve at half-maximal effect.
SMILES,"activity change, negative = cytotoxicity",Potency
CC(CCO)CCc1ccccc1 (configuration not stated),-0.949%,–
CSc1ccc(Oc2ccc(S(N)(=O)=O)cc2CN(C)C)cc1C,–,49 µM (active)
Cc1nccn1-c1ccc(Sc2cccc(C3(C(N)=O)CCOCC3)c2)cc1,–,1.38 µM (active)
ON(Cc1ccccc1)Cc1ccccc1,-0.478%,–
CC(C)CCCCCOC(=O)CCCCC(=O)OCCCCCC(C)C,1.44%,–
C[Si]1(C)O[Si](C)(C)O[Si](C)(C)O1,2.53%,–
CCCCN(CCCC)CCCOC(=O)c1ccc(N)cc1,-24.1% [at 35.3 µM],–
CCN(CC)CCNC(=O)c1ccc(NC(C)=O)cc1,-2.34% [at 35.3 µM],–
CC(C)CCCCCCOC(=O)CCCCC(=O)OCCCCCCC(C)C,-0.847%,–
C/C(=N/NC(=O)c1ccncc1)C(=O)O,3.37% [at 35.3 µM],–
Nc1c(I)cc(I)c(C(=O)N(CCC(=O)O)c2ccccc2)c1I,-5.56% [at 35.3 µM],–
CCCCCCCCCCCCCCC[C@H](O)[C@@H](N)CO,–,21.3 µM (active)
O=C(C(=O)c1ccccc1)c1ccccc1,16%,–
Cc1ccc(/C=N/n2c(-c3ccccc3)csc2=S)cc1,-0.402% [at 35.3 µM],–
Cc1occc1C(=O)Nc1ccc(C(=O)N2CCC(F)(F)/C(=C\C(=O)N3CCC(N4CCCCC4)CC3)c3ccccc32)cc1,–,5.43 µM (active)
CC[C@H](NC(=O)c1cc(F)ccc1NS(=O)(=O)c1cccc2cccnc12)c1ccccc1,-5.46%,–
O=C(OCCOCCO)c1ccccc1Nc1cccc(C(F)(F)F)c1,-29.5% [at 35.3 µM],–
CC(=O)Oc1ccc(C(=C2CCCCC2)c2ccc(OC(C)=O)cc2)cc1,2.34% [at 35.3 µM],–
COCC(O)CO (configuration not stated),-6.49%,–

SMILES,"activity change, negative = cytotoxicity",Potency
CC(C)c1nnc2ccc(-c3ocnc3-c3cc(F)ccc3F)cn12,–,19.5 µM (active)
O=C(CCCCCCCCC#CI)Oc1ccccc1,-22.9% [at 35.3 µM],–
Cc1ccc(S)cc1,7.78%,–
CO[Si](C)(OC)OC,6.54%,–
CC(C)(C)C(=O)C(Oc1ccc(Cl)cc1)n1ccnc1 (configuration not stated),-19.7% [at 35.3 µM],–
c1cnc2c(n1)CCCC2,0.905%,–
CC1CN(c2cc3c(cc2F)c(=O)c(C(=O)O)cn3-c2ccc(F)cc2F)CCN1 (configuration not stated),6.23% [at 6.97 µM],–
COc1cc2c(cc1OC)-c1cc(=Nc3c(C)cc(C)cc3C)n(C)c(=O)n1CC2,-31.8% [at 35.3 µM],–
COc1cc2c(N3CCN(C(=O)Nc4ccc(OC(C)C)cc4)CC3)ncnc2cc1OCCCN1CCCCC1,–,9.52 µM (active)
OC/C(Br)=C(\Br)CO,-2.98%,–
Cc1nc2ccccn2c(=O)c1CCN1CCC(C(=O)c2ccc(F)cc2)CC1,–,7.56 µM (active)
NC(=O)N(O)[C@@H]1C=C[C@H](Oc2cccc(Oc3ccc(F)cc3)c2)C1,–,15.5 µM (active)
CCc1cccc(N(C)C(N)=Nc2cccc3ccccc23)c1,-34.4% [at 35.3 µM],–
NC(=O)Nc1ccc(Cl)cc1,-1.99%,–
CN(C(=O)C(Cl)Cl)c1ccc(OC(=O)c2ccco2)cc1,-6.54% [at 35.3 µM],–
C/C=C/C=C/CCCCCCCO,-17.9%,–
O=Cc1c(Cl)cccc1Cl,-15.4%,–
O=C(NCCCN1CCOCC1)c1ccc(Cl)cc1,4.89% [at 35.3 µM],–
